Test results published in PubChem BioAssay (NCATS).
Records with an inconclusive call do not appear. The source made the active and inactive calls. Unless noted, calls follow the shape of the dose curve; as a rule, active = well fitted curve in the direction sought with a large enough effect; inconclusive = small, poorly fitted or top-dose-only effect, or another doubt; inactive = no such curve, though single readings can be large; an effect the other way counts as inactive or inconclusive.

Legend:
[1] = qHTS for Hypoxia signaling pathway (HIF-1) antagonists against the NCATS CANVASS Library (AID 1347374)
How it was run: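 HRE-bla ME-180 cells in medium with 0.5% dialyzed FBS received compounds (11-point series) plus CoCl2 (60 uM addition stock) for 17 hrs at 37C. Beta-lactamase activity read with CCF4 (405 nm ex, 460/530 nm em); CellTiter-Glo viability measured in same wells.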

[2] = qHTS for Hypoxia signaling pathway (HIF-1) agonists against the NCATS CANVASS Library (AID 1347375)
How it was run: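 HRE-bla ME-180 cells (0.5% dialyzed FBS) were pre-incubated 5 hrs at 37C, then exposed to compounds in an 11-point series for 17 hrs. Read-out was CCF4-AM beta-lactamase FRET (460/530 nm emissions), with CellTiter-Glo viability in the same wells.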

[3] = 10-beta competent E. coli microbial cell viability qHTS against the NCATS CANVASS Library (AID 1347376)
How it was run: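 10-beta competent E. coli (0.2 OD) were exposed overnight at 37C to compounds in an 11-point series. Viability was read as ATP-dependent BacTiter-Glo luminescence after 20 min at room temperature.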

[4] = DH5-alpha competent E. coli microbial cell viability qHTS against the NCATS CANVASS Library (AID 1347377); settings: outcome: at 46.1 µM (top of the series)
How it was run: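 DH5-alpha E. coli suspension was exposed to an 11-point compound series overnight at 37 °C. Viable cells quantified by ATP luminescence (BacTiter-Glo) after 20 min at room temperature.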

[5] = qHTS for H2AX Agonists against the NCATS CANVASS Library (AID 1347378)
How it was run: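 CHO-K1, 1000 cells/well, o/n 37C; cpd several conc, 3 hr 37C, 0.76% DMSO; lyse 30 min RT; cryptate anti-pH2AX(S139) + d2 anti-H2AX, 24 hr RT; HTRF 665/620.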

[6] = qHTS for Inflammasome Signaling Inhibitors: IL-1-beta AlphaLISA screen against the NCATS CANVASS Library (AID 1347379); settings: outcome: at 57.5 µM (top of the series)
How it was run: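 THP-1 cells pretreated 1 hr with compound (up to 57.5 uM final), then stimulated with LPS (250 ng/mL final) and ATP (1.25 mM final). Secreted IL-1B measured by AlphaLISA after 16 hr; glyburide as positive control.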

[7] = qHTS for Antimalaria activity screened against the NCATS CANVASS Library (AID 1347380)
How it was run: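 Red blood cells infected with P. falciparum Dd2 (2.5% hematocrit final, 0.3% parasitemia) were exposed to compounds in an 11-point qHTS series for 72 hr at 37C under 5% O2 and 5% CO2. Lysis buffer with SYBR Green was then added for 18 hr, and fluorescence was read at 485/535 nm.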

[8] = Inflammasome Signaling qHTS Counterscreen: IL-1-beta AlphaLISA counterscreen against the NCATS CANVASS Library (AID 1347381)
How it was run: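 Cell-free interference check: compounds added to medium spiked with 4 pg purified IL-1β. Anti-IL-1β acceptor beads (6 ug/mL) with 0.6 nM biotinylated antibody added for 1 h at RT, then streptavidin donor beads (24 ug/mL) for 30 min in the dark. AlphaLISA read at 680/615 nm.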

[9] = Cytotoxicity qHTS for assessment of Hepg2 cells membrane integrity screened against the NCATS CANVASS Library (AID 1347387)
How it was run: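 HepG2 cells (2000/well) attached overnight, then exposed 5 hr at 37C to compounds in an 11-point series (0.59 nM - 46 uM final). LDH release from damaged membranes read fluorometrically (CytoTox-ONE; 560/590 nm) after 10 min at room temperature.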

[10] = qHTS for Activators of p53 Stress Response Pathway screened against the NCATS CANVASS Library (AID 1347388)
How it was run: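 p53RE-bla HCT-116 cells (4000/well) were pre-incubated for 5 h, then treated with compound (11 points) for 16 h at 37C. After 2 h with CCF4, the 460/530 nm ratio gave reporter activation; CellTiter-Glo measured viability.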

[11] = qHTS assay for small molecule disruptors of mitochondrial membrane potential screened against the NCATS CANVASS Library (AID 1347389)
How it was run: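 HepG2 cells (2,000/well) plated overnight, then exposed to compounds in 11-point qHTS series for 1 h at 37C before 30 min Mito-MPS dye; depolarization read as fall in red aggregate (590 nm) to green monomer (535 nm) fluorescence.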

[12] = Secretion counterscreen for inhibitors of the SERCaMP assay screened against the NCATS CANVASS Library (AID 1347390)
How it was run: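 SH-SY5Y-GLuc STOP cells; 4 h attach; cpds 0.001 - 77 uM (qHTS, 11 pts), 20 h 37C/5% CO2; coelenterazine in glow buffer; luminescence, 5 s exposure.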

[13] = qHTS for activators of Nrf2/ARE signaling pathway screened against the NCATS CANVASS Library (AID 1347391)
How it was run: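 ARE-bla HepG2 beta-lactamase reporter cells exposed to compounds for 16 h at 37C; CCF4 substrate 2 h, fluorescence at ex 405 nm, em 460/530 nm. Viability by CellTiter-Glo luminescence.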

[14] = qHTS for activators of dead-cell proteases activity screened against the NCATS CANVASS Library (AID 1347392)
How it was run: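 HepG2 cells, 2000/well, attached 18 h at 37C, then exposed to compounds (11-point qHTS) for 5 h. Dead-cell protease release read as luminescence from cell-impermeant AAF-aminoluciferin substrate after 15 min at room temperature.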

[15] = qHTS for inhibitors of ER calcium dysfunction: SERCaMP assay screened against the NCATS CANVASS Library (AID 1347393)
How it was run: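 SH-SY5Y GLuc-SERCaMP, 1000 cells/well, 4 h attach; cpd 16 h, 37C/5% CO2; thapsigargin (added as 6x 600 nM) 4 h; coelenterazine; luminescence. Reduced reporter release = ER Ca stabilization.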

[16] = Vero-766 cells viability qHTS against the NCATS CANVASS Library: Counterscreen for Zika virus inhibition assay (AID 1347394)
How it was run: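 Vero 766, no virus; 1000 cells/well; o/n attach; cpd 11-pt; 72 h, 37C, 5% CO2; CTG luminescence; cell-free media wells = 100% inhibition.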

[17] = qHTS for inhibitors of Wild type Zika virus screened against the NCATS CANVASS Library (AID 1347396)
How it was run: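 Luminescent CellTiter Glo read-out of virus-induced cytotoxicity, 72 h post-infection, in Vero 766 cells. Compounds were tested at 11 concentrations; uninfected, vehicle-treated wells defined 100% inhibition.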

[18] = Viability qHTS for inhibitors of the SERCaMP assay screened against the NCATS CANVASS Library (AID 1347400)
How it was run: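 SH-SY5Y-GLuc SERCaMP MJH297-derived cells, 1000/well, plated 4 h, then exposed to compounds in an 11-point qHTS series for 48 h at 37C. Viability read as CellTiter-Glo luminescence.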

[19] = Redox Reaction Profiling qHTS: Assay Interference Panel against the NCATS CANVASS Library (AID 1347401)
How it was run: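 Compounds in 11-point series incubated with 5 uM resazurin and 200 uM DTT in 50 mM HEPES pH 7.3, 50 mM NaCl. Resorufin fluorescence (Ex 525/Em 598) read before and after 15 min in the dark.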

[20] = qHTS for inhibitors of Rabies Virus screened against the NCATS CANVASS Library (AID 1347402; calls by dose curve)

Measured: outcome

NCCc1c[nH]c2ccc(O)cc12
inactive: all assays above

NCCc1c[nH]c2ccccc12
inactive: all assays above
